Screening results deposited in PubChem by National Center for Advancing Translational Sciences (NCATS).
An excerpt weighted towards active compounds, which were near 19% of everything screened.
TDP1 inh – blocks human tyrosyl-DNA phosphodiesterase 1; Potency, µM (titrated, usually from 130 µM), inactives show at the highest dose activity change, negative = inhibition, most hits filed as inhibitors; Q9NUW8; recombinant TDP1, AlphaScreen DNA substrate cleavage; 0.28% of 350,000 active; AID 485290; also: nearly all actives have a fitted effect of over 40% in size
Target sequence (Q9NUW8 whole entry, looked up): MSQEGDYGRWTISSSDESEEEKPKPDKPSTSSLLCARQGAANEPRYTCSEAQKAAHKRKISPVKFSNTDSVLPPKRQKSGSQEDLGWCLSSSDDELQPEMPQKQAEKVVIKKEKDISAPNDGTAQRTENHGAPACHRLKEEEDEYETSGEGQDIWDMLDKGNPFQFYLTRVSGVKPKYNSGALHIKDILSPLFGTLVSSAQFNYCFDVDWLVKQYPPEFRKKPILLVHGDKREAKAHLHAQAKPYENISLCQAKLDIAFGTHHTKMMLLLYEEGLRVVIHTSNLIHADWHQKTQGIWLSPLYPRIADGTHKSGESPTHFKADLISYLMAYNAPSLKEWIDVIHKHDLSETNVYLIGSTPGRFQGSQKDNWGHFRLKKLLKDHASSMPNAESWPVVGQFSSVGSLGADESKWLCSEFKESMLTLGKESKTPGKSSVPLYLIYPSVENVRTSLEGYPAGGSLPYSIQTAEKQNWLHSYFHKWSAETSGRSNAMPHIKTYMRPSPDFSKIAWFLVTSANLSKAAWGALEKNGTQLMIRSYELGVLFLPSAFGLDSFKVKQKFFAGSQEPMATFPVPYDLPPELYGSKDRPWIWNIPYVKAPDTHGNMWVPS
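AlphaScreen read-out: signal falls as enzyme removes the 3' tyrosine-FITC from a 5'-biotinylated DNA oligo (15 nM, 5 min, RT). Enzyme was E. coli-made recombinant Tdp1 at 1 nM, exposed to compound for 15 min beforehand; beads 10 ug/ml, 10 min.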
DT40 TDP1 CPT – DT40-hTDP1 cell growth loss with CPT | chicken DT40 Tdp1-/-;hTDP1 cells + 20 nM CPT, ATP luminescence, 48 h | Potency, µM (doses to about 46.2 µM), for the others: top-dose activity change, negative = growth inhibition, usual class: inhibitors | 12% of 420,000 active | AID 686979; also: nearly all actives have a fitted effect of over 55% in size
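Chicken DT40 Tdp1-/- cells complemented with human TDP1, 400 cells/well, exposed to compounds plus 20 nM camptothecin for at least 48 h at 37 C; viability read as ATP content by CellTiter-Glo luminescence.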
Gal4-VP16 FLuc – Gal4-VP16 reporter inhibition counter-screen | Drosophila S2 Gal4-VP16 UAS-luciferase, luminescence, 20 h | Potency, µM (doses to about 53.6 µM), inactives show top-dose activity, negative = inhibition, most hits filed as inhibitors | 3.5% of 310,000 active;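 also: Gal4-VP16 expression switched on by copper sulfate through the metallothionein promoter; nearly all actives have a fitted effect of over 50% in size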
RORg inh – blocks mouse ROR gamma transcriptional activity; Potency, µM (doses to about 53.6 µM), for inactives: at the highest dose activity change, negative = inhibition, most hits filed as inhibitors; P51450; AID 2551; Drosophila S2 Gal4-RORgamma UAS-luciferase reporter, 20 h; 5.4% of 310,000 active; also: nearly all actives have a fitted effect of over 60% in size
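A Gal4/UAS one-hybrid system in insect cells: metallothionein-promoter Gal4–ROR gamma fusion plus Photinus luciferase reporter. Copper sulfate 700 uM final, 20 hr ambient incubation, luminescent detection after 10 min with reagent.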
DT40 TDP1 no CPT – qHTS for Inhibitors of human tyrosyl-DNA phosphodiesterase 1 (TDP1): qHTS in cells in absence of CPT | DT40 Tdp1-/- hTDP1 cells, no CPT, ATP luminescence, 48 h | Potency, µM (doses to about 46.2 µM), inactives show at the highest dose activity change, negative = growth inhibition, actives largely listed as inhibitors | 15% of 420,000 active; also: nearly all actives have a fitted effect of over 55% in size
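Chicken DT40 Tdp1-/- cells complemented with human TDP1, screened without camptothecin (DMSO vehicle only), 400 cells/well. Compounds pin-transferred, cells incubated at 37 °C for at least 48 hr. Growth read as ATP-dependent luminescence (CellTiter-Glo, 30 min at RT).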
* marks the source's active call; other numbers are inactive results; ? = inconclusive; / = no result shown; [ ] = dose if it differs, or a comment. Calls follow the shape of the dose curve; as a rule, active = well fitted curve in the direction sought with a large enough effect; inconclusive = small, poorly fitted or top-dose-only effect, or another doubt; inactive = no such curve, though single readings can be large; an effect the other way counts as inactive or inconclusive. % is scaled to controls: 0 for no effect and ±100 for the full control effect; potency is read from the fitted curve at half-maximal effect.

SMILES	TDP1 inh	DT40 TDP1 CPT	Gal4-VP16 FLuc	RORg inh	DT40 TDP1 no CPT
CCN(CC)S(=O)(=O)c1cccc(C(=O)OCC(=O)N2CC(=O)Nc3ccccc32)c1	2.0%	-2.8%	0.3%	1.9%	-5.7%
CC(C)(C)n1nc2c(c1NC(=O)CCCc1ccccc1)CS(=O)C2 (stereo not drawn)	3.9%	-2.0%	1.7%	-14.1%	-11.1%
Cc1nn(Cc2ccccc2)c2c1C(c1cccc(Cl)c1)C(C#N)=C(N)O2 (stereo not drawn)	5.0%	23.1µM*	11.4%	-8.5%	18.4µM*
CCCCN(CC)CCCNC(=O)c1ccc2c(c1)N(Cc1ccc(C)cc1)C(=O)c1ccccc1S2	2.6%	5.8µM*	/	/	5.17µM*
COc1ccccc1-c1noc(-c2ccc(NCCc3ccccc3)c([N+](=O)[O-])c2)n1	11.4%	3.2%	/	/	1.6%
COc1ccc(S(=O)(=O)c2c(Nc3ccccc3F)sc(C(=O)c3cccc(OC)c3)c2N)cc1	5.3%	5.17µM*	/	/	6.51µM*
Cc1ccc(-c2nnn(CC(=O)N(CC(=O)NC3CCCCC3)c3ccccc3F)n2)o1	0.5%	-0.9%	-3.6%	21.7%	-12.5%
CCN(CC)C(=O)Cn1cc(SCC(=O)Nc2cc(OC)ccc2OC)c2ccccc21	5.1%	?	/	/	?
CN1CCc2c(OCC(=O)N3CCCc4ccccc43)cccc2C1=O	0.6%	-25.5%	-6.4%	23.3%	29.1µM*
COc1ccc(C(=O)CCC(=O)Nc2ccc(OC)c(Cl)c2)cc1	6.6%	12.0%	/	/	-21.4%
Oc1ccc(Cl)cc1C1=NNC(c2cc(Br)cc3c2OCOC3)C1 (stereo not drawn)	9.6%	?	?	7.94µM*	?
CC1O[C@@H](O[C@@H]2C(O)C[C@H](O[C@@H]3C(O)C[C@@H](OC4CC[C@@]5(C)C6CC(O)[C@@]7(C)C(C8=CC(=O)OC8)CC[C@@]7(O)C6CC[C@@H]5C4)OC3C)OC2C)CC(O)[C@H]1O (stereo partly drawn)	-7.3%[56.1 µM]	3.26µM*	-7.3%	8.91µM*	1.84µM*
CC(C)(C)c1n[nH]c(=S)n(/N=C/c2cccs2)c1=O	2.4%	-5.4%	15.8µM*	10µM*	-24.4%
N#CC1=C2N=C(N)c3ccccc3N2C2=C(C(=O)CCC2)C1c1ccccc1F (stereo not drawn)	5.2%	6.6%	1.0%	7.8%	-9.8%
COc1ccc(C(=O)Nc2nnc(-c3ccccc3)s2)cc1	-5.2%	?	4.5%	-19.0%	?
Cc1ccc(CN2CCCn3nc(C(=O)NCCc4ccc(Cl)cc4)cc3C2=O)cc1	1.2%	?	/	/	?
CCN(CC)c1ccc(-c2nc(-c3ccncc3)no2)cc1[N+](=O)[O-]	0.0%	13µM*	/	/	14.6µM*
CNC[C@@H](CC1CCCCC1)NC[C@H](CC(C)C)NCCc1cccc(C(F)(F)F)c1	/	5.17µM*	?	11.2µM*	5.17µM*
O=C(CCN1C(=O)C2C3C=CC(C3)C2C1=O)N1CCN(c2ccccc2F)CC1 (stereo not drawn)	0.0%	2.7%	2.6%	-0.9%	-1.7%
COc1ccc(-c2csc(NC(=S)NC(=O)/C=C/c3ccccc3)n2)cc1Br	5.7%	?	14.4%	-22.5%	23.1µM*
CC(NC(=O)CN(c1ccc(Br)cc1)S(C)(=O)=O)c1ccccc1 (stereo not drawn)	/	-6.4%	11.3%	22.9%	?
CCCCOc1ccc(CN(CCO)CCO)cc1[N+](=O)[O-]	-2.7%	18.4µM*	-7.3%	25.7%	-2.2%
NC(=O)c1ccc(NC(=O)COC(=O)c2cccc(Oc3ccccc3)c2)cc1	1.1%	-5.0%	3.4%	6.4%[10 µM]	-2.2%
CN(CCC#N)CC(=O)Nc1ccc(NC(=O)CN(C)CCC#N)cc1	-5.3%	9.5%	-0.3%	-1.4%	8.4%
CCN(CC)S(=O)(=O)c1ccc(C(=O)NCCN2C(=O)S/C(=C\c3cccnc3)C2=O)cc1	0.5%	?	?	16.5%	18.4µM*
SMILES	TDP1 inh	DT40 TDP1 CPT	Gal4-VP16 FLuc	RORg inh	DT40 TDP1 no CPT
CC(C)(C)c1cc(C(=O)N/N=C/c2ccccc2O)n(-c2ccccc2)n1	5.3%	6.51µM*	1.12µM*	0.631µM*	6.51µM*
CCOC(=O)c1c(NC(C)=O)sc2c1CCN(Cc1ccccc1)C2	/	?	-2.4%	9.7%	?
CCOc1ccc2nc(NC(=O)C3(C)CC3(Br)Br)sc2c1 (stereo not drawn)	/	16.4µM*	/	/	23.1µM*
COc1cccc(N2CCN(C(=O)Cn3ncc4c3-c3ccccc3OC4)CC2)c1	1.0%	-24.0%	/	/	23.1µM*
CSc1ccc(CCNC(=O)c2cc3n(n2)CCCN(Cc2ccc(C)cc2)C3=O)cc1	-6.2%	5.8µM*	/	/	?
Cc1ccc(C2C3=C(NCCN=C3c3ccccc3)C(=O)N2c2ccccc2)cc1 (stereo not drawn)	3.0%	20.6µM*	-4.5%	-7.0%	23.1µM*
CCOc1ccc(NC(=O)N(Cc2c[nH]c3ccccc23)C2CCCCCC2)cc1	7.0%	9.2µM*	/	/	?
CC(C)Nc1nc(-c2ccccc2CO)c2sccc2n1	/	?	/	/	-16.1%
CC(C)(C)n1nnnc1C(c1ccc(F)cc1)N(Cc1ccc(F)cc1)Cc1ccco1 (stereo not drawn)	0.0%	?	-11.1%[0.365 µM]	11.2µM*	?
CCCNC(=O)CCC(NS(=O)(=O)c1ccc(C)cc1)C(=O)NCCC (stereo not drawn)	2.2%	-4.6%	10.9%	-5.9%	-17.1%
CN(C)CCN(C)Cc1c2ccccc2c(CN(C)CCN(C)C)c2ccccc12	/	18.4µM*	2.5%	0.5%	18.4µM*
COc1ccc(C(=O)CCN2CCN(c3ccc(OC)cc3)CC2)cc1	/	2.06µM*	?	?	2.06µM*
CCOc1cc(/C=N/Nc2ncnc(Cl)c2N)ccc1O	8.3%	-24.6%	?	20µM*	?
Cc1ccc(-n2nc(C)c(C(=O)NCCCN3CCN(c4ccccc4F)CC3)c2-n2cccc2)cc1	8.5%	3.26µM*	/	/	3.66µM*
Cc1ccc(C)c(Nc2cc(C)nc3ccccc23)c1	/	14.6µM*	/	/	16.4µM*
COc1cccc(/C=N/NC(=O)c2ccccc2N(Cc2ccccc2)S(=O)(=O)c2ccccc2)c1OC	8.6%	23.1µM*	-21.6%	3.2%	18.4µM*
COc1ccc(NC(=O)CN(c2ccc(C(C)C)cc2)S(=O)(=O)c2c(C)noc2C)cc1OC	-5.3%	?	-1.4%	-14.0%	?
O=C(O)CCCCCN1C(=O)/C(=C/c2cn(-c3ccccc3)nc2-c2cccs2)SC1=S	/	-39.7%	/	/	14.6µM*
O=S1(=O)CC(O)C(N2CCC(c3ccccc3)CC2)C1 (stereo not drawn)	-5.3%	-11.3%	-10.3%[0.365 µM]	3.7%	-4.6%
Cc1nnc(Nc2ccc(F)cc2)c2ccccc12	/	6.0%	-2.7%	26.0%	-27.9%
CN(C)C(=O)c1ccc(NC(=O)COC(=O)CC23CC4CC(CC(Br)(C4)C2)C3)cc1	-6.5%	-29.6%	/	/	-28.1%
CC(C)(C)C1=C(C#N)C(c2cccnc2)C(C#N)=C(N)O1 (stereo not drawn)	1.8%	?	?	?	?
Cc1cc(C)n(-c2nc(SCC(=O)NCC3CCCO3)c3c4c(sc3n2)CCCC4)n1 (stereo not drawn)	5.9%	/	-23.6%	?	/
CCOc1cc(/C=N/Nc2nc(=O)[nH]nc2C)ccc1O	1.2%	23.3%	-29.7%	8.91µM*	-16.0%
COc1ccc(OC)c(NC(=O)N2CC(C)Oc3ccc(C)cc32)c1 (stereo not drawn)	-1.3%	?	/	/	20.6µM*
O=C(NN=C1CCCC1)c1ccc(Cl)cc1	/	14.3%	3.3%	?	-17.9%
C=CCn1c(-c2cccn(Cc3ccc(Cl)cc3Cl)c2=O)n[nH]c1=S	3.9%	-27.0%	10µM*	2.51µM*	-8.3%
